Mcl-1 Bim block = inhibitors of Bim-Mcl-1 interaction, human | 190,000 tested, 0.1% active | inhibition, % at 10 µM | Bead-based flow cytometry, Bim peptide-Mcl-1 binding | Q07820; in the data active = inhibition above about 40%;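 note: 0% = no compound tracer wells and 100% = peptide blocker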
MCL1 BIM primary = MCL1-BIM-BH3 interaction inhibition (human). Q07820. inhibition, % at 10.9 µM. GST-MCL1 / FITC-Bim-BH3 fluorescence polarization. 320,000 tested, 0.68% active. AID 2057;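 active = inhibition above the mean inhibition of all tested compounds plus 3 SD, set per campaign, cut at about 40% in these data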;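 note: 0% = DMSO wells and 100% = unlabeled Bim-BH3 peptide control; higher means more loss of mP so more displacement of Bim peptide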
Mcl1 Bid PPI = Mcl-1/Bid interaction inhibition. 220,000 tested, 0.97% active. inhibition, % at 21.7 µM. AID 1021. TR-FRET Mcl-1/Bid-Dy647 peptide binding, 1536-well;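 active = compounds that cut the binding signal by more than half at the single screening dose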;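 note: His-tagged Mcl-1 with europium anti-His antibody binding Bid BH3 peptide; 0% = Mcl-1 plus peptide wells and 100% = peptide-only wells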
BCLXL inh = blocks human Bcl-xL binding to Bim BH3 peptide. Q07817. GST-Bcl-xL / FITC-Bim BH3 peptide fluorescence polarization. inhibition, % at 10.9 µM. 320,000 tested, 0.7% active;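 active = inhibition above the mean of all tested compounds plus 3 SD, cutoff set per campaign, cut at about 30% in these data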;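 note: 0% = DMSO wells and 100% = unlabeled Bim-BH3 peptide competitor; inhibitors lower millipolarization by displacing the labeled peptide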
Mcl1 Noxa PPI = disrupts binding of human Mcl-1 to Noxa peptide | Q07820 | TR-FRET Mcl-1/Noxa peptide binding, 2 h | inhibition, % at 21.7 µM | 220,000 tested, 1.5% active;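 active = compounds that cut the protein-peptide binding signal by more than 50% relative to plate controls in a single-dose test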;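 note: His-tagged Mcl-1 with rhodamine Noxa BH3 peptide and terbium anti-His antibody; 0% = Mcl-1 plus Noxa peptide wells and 100% = peptide-only wells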
GLD-1 TGE inh = GLD-1-TGE RNA interaction inhibition (C. elegans) | Q17339 | purified GLD-1 + fluorescein TGE RNA, fluorescence polarization | inhibition, % at 5.96 µM | 320,000 tested, 0.44% active;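 active = percent inhibition above a per-plate cutoff, the plate mean of test compounds plus 3 SD, cut at about 30% in these data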;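 note: 0% = DMSO wells with GLD-1 and probe and 100% = wells lacking GLD-1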
Target sequence (Q17339 whole entry, looked up): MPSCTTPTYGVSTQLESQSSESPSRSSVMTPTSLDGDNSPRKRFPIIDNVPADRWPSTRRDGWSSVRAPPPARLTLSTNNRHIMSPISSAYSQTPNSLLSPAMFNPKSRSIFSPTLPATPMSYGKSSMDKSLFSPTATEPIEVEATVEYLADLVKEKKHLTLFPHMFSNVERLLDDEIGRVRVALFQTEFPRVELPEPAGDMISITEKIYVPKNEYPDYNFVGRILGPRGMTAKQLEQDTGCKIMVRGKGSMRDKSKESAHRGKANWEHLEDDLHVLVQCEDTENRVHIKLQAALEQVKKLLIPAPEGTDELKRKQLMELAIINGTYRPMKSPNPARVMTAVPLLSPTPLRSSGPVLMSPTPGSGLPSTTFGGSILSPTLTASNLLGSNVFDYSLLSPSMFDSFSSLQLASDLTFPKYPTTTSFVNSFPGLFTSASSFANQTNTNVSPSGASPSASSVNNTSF
Starred values were filed as active, the others as inactive; · = not tested or not shown. The list is not random: actives were taken first. Their share in the collection is about 2.3%.

SMILES	Mcl-1 Bim block	MCL1 BIM primary	Mcl1 Bid PPI	BCLXL inh	Mcl1 Noxa PPI	GLD-1 TGE inh
CCc1nnc(NS(=O)(=O)c2ccc(NC(=S)NC(=O)/C=C/c3ccccc3)cc2)s1	-19	13	-31	5	58*	7
CCN1CCCc2cc(CN(CCN3CCOCC3)C(=S)Nc3cc(F)cc(F)c3)ccc21	-1	6	-100	11	60*	5
O=C(CSc1nc(Cc2ccccc2)nc2ccccc12)Nc1ccc2c(c1)OCCO2	-2	5	58*	4	0	26
NC(=O)COC(=O)c1cc(-c2ccco2)nc2ccccc12	·	25	9	25	61*	18
Nc1ccc(Nc2nc(-c3cc4ccccc4oc3=O)cs2)cc1	0	4	-31	3	59*	-1
Cc1c(OCC(=O)N(C)c2ccccc2)ccc2c3c(c(=O)oc12)CCC3	·	0	·	-1	·	-7
NC(=S)n1[nH]c(-c2ccc([N+](=O)[O-])cc2)c(N=Nc2cccc(Cl)c2)c1=O	-2	·	82*	·	93*	·
COc1ccc(N2C(=O)[C@@H]3[C@H](C2=O)[C@H](C(=O)c2ccc(OC(C)=O)cc2)N2N=CC=C[C@@H]32)cc1	4	2	-46	7	8	2
Cc1onc(-c2c(Cl)cccc2Cl)c1C(N)=S	-4	4	51*	0	16	-6
CCN(CC(=O)Nc1c(F)cccc1F)C(=O)c1cc([N+](=O)[O-])ccc1N1CCCCC1	·	-14	·	1	·	1
O=C(Nc1cc(Cl)ccc1Cl)c1ccco1	·	-2	·	-3	·	-6
COCCn1c(-c2ccc(F)cc2)nc2oc3cc(OC)ccc3c(=O)c2c1=O	·	1	38	3	-23	6
C1=C(c2ccc(-c3ccccc3)cc2)Nc2ncnn2C1c1ccco1 (centres undefined)	-1	·	-56	·	20	·
Cc1ccc(C(=O)/C=C\NCc2ccccc2)cc1	-5	4	-40	1	2	5
CCOC(=O)c1c(/N=C/c2ccc(O)cc2O)sc2c1CCC2	-7	5	-27	8	13	33*
COC(=O)c1cccc(NC(=S)Nc2cccc(Cl)c2Cl)c1	-4	7	98*	6	35	6
COc1ccccc1N1CSC2=C(C#N)C(c3ccc(SC)cc3)CC(=O)N2C1 (centres undefined)	8	-14	2	-15	83*	-10
COC(=O)c1ccc(=O)c2nc3/c(=C/O)c(O)cc(=O)c3[nH]c12	·	97*	75*	90*	98*	4
O=[N+]([O-])c1cc([N+](=O)[O-])c2cc(-c3cccnc3)[nH]c2c1	·	27	·	36*	·	9
CC(=O)N1CCc2c(sc(NC(=O)C3CCN(S(=O)(=O)c4cccs4)CC3)c2C(N)=O)C1	·	3	·	6	·	28
Cc1ccc(NC(=S)Nc2cccc(-c3n[nH]c(=S)o3)c2)cc1	·	0	-18	-7	59*	8
C=CCNc1ncnc2c1[nH]c1ccc(C)cc12	-1	10	-6	5	26	4
COc1ccccc1N1CCN(S(=O)(=O)c2cn(C)c(=O)n(C)c2=O)CC1	0	-7	-13	47*	9	-8
CC(C)c1nc(SCC(=O)c2c[nH]c3ccccc23)n[nH]1	·	1	-8	5	17	5
CN1C[C@@H]2C(c3ccccc3)C3(c4ccc(C#N)cc4)CC2(C3)[C@H]1c1ccccc1 (some centres undefined)	·	-1	-84	-1	3	3
SMILES	Mcl-1 Bim block	MCL1 BIM primary	Mcl1 Bid PPI	BCLXL inh	Mcl1 Noxa PPI	GLD-1 TGE inh
O=C(Nc1cccc(Cl)c1)c1cc(N=Nc2ccc([N+](=O)[O-])cc2Cl)ccc1O	·	6	100*	1	109*	-6
N#Cc1c(NC(=O)c2ccncc2)sc2c1CCC2	0	30	-45	11	69*	3
COc1ccc(C2=Nn3c(nnc3-c3ccco3)SC2)cc1	8	6	-10	13	8	6
O=C(O)c1ccc(NC2=C(Cl)C(=O)c3ccccc3C2=O)cc1	·	12	5	16	53*	5
O=c1c2cc(N3CCOCC3)ccc2[nH]c(=S)n1Cc1ccc(Cl)cc1	-10	7	5	0	20	3
CC(=O)N1CCCN(Cc2cn(-c3ccc(C)cc3)nc2-c2ccc(F)cc2)CC1	14	-3	56*	4	34	8
CCCCc1ccc(CC(=O)Nc2cc(S(=O)(=O)N3CCOCC3)ccc2O)cc1	·	36	·	16	·	-3
